Laboratory results as given in PubChem BioAssay (NCATS).
Records with an inconclusive call do not appear. The source made the active and inactive calls. Unless noted, the call rests on the fitted dose curve; in most records, active means well fitted curve in the direction sought with a large enough effect; inconclusive means small, poorly fitted or top-dose-only effect, or another doubt; inactive means no such curve, though single readings can be large; an effect the other way counts as inactive or inconclusive.

Key:
[1] = qHTS to identify inhibitors of the type 1 interferon - major histocompatibility complex class I in skeletal muscle: primary screen against the NCATS Mechanism Interrogation Plate v5.0 (MIPE) Libary (AID 1347411);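 further: plate controls were vehicle for no effect and reference inhibitor for full effect; nearly all actives have a fitted effect of over 65% in size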
How it was run: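 Luminescence from HiBiT-tagged endogenous HLA-B*08:01 served as the MHC class I read-out. CRISPR-engineered C25cl48 human myoblasts received 4.0 ng/ml IFN-beta plus compound for 24 hrs, with an 11-point, 1:3 series topping at 46 uM final.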

[2] = Primary qHTS for inhibitors of nuclear receptor binding SET domain protein 2 (NSD2) in an RCH-ACV wild type WT cells (2C) (AID 1645877); further: potency means the concentration at half of the fitted maximal effect; nearly all actives have a fitted effect of over 70% in size
[3] = target: Glutathione peroxidase 1 (Homo sapiens) (UniProt P07203); assay: Primary qHTS Assay for Inhibitors of Recombinant Selenoprotein Glutathione Peroxidase 1 (GPX1) (AID 1845191); further: nearly all actives have a fitted effect of over 65% in size
Sequence of Glutathione peroxidase 1 (Homo sapiens) (P07203 whole entry, looked up): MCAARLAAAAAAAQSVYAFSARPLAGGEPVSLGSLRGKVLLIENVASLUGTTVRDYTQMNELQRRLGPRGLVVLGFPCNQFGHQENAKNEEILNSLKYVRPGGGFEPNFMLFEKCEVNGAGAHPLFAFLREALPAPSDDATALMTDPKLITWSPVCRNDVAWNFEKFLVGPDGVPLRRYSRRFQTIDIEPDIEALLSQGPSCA
How it was run: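 Recombinant GPX1 (10 nM final) was preincubated with compound for 30 min at room temperature, then reacted with 1 mM GSH, 0.5 mM CHP, 0.5 mM NADPH and 100 nM glutathione reductase; NADPH fluorescence (340/450 nm) was read at 0 and 15 min.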

[4] = target: Phospholipid hydroperoxide glutathione peroxidase GPX4 (Homo sapiens) (UniProt P36969); assay: Primary qHTS Assay for Inhibitors of Recombinant Selenoprotein Glutathione Peroxidase 4 (GPX4) (AID 1845192); conditions: outcome: dose series up to 50 µM unless noted; further: series mostly up to about 50 µM; nearly all actives have a fitted effect of over 65% in size
Sequence of Phospholipid hydroperoxide glutathione peroxidase GPX4 (Homo sapiens) (P36969 whole entry, looked up): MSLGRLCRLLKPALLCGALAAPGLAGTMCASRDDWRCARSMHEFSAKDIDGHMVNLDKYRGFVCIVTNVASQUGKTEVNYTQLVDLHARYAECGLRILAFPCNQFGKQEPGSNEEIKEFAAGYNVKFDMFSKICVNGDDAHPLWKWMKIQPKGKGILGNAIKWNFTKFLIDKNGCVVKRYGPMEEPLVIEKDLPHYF
How it was run: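 GR-coupled readout: 100 nM GR, 1 mM GSH, 0.5 mM NADPH; NADPH fluorescence (ex 340/em 450 nm) read at t=0 and after 15 min RT. GPX4 200 nM, preincubated 30 min with compound; substrate 0.5 mM CHP.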

[5] = qHTS drug screen for cell cycle checkpoint inhibitors in PARPi-resistant BRCA-mutant ovarian cancer cell lines. (AID 1963452; calls by dose curve); conditions: PEO1/OlaR viability, CellTiter-Glo luminescence, 96 h, stronger effect = lower value
How it was run: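 PEO1, PEO4 and PEO1/OlaR ovarian cancer cells, 600 per well, exposed 96 h at 37C to a dilution series. Viability read by CellTiter-Glo luminescence, normalized to DMSO and empty wells; activity summarized as Z-AUC.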

[6] = measured here: PEO1 parental Z-AUC

| Compound | Potency [1] | Potency [2] | Potency [3] | Potency [4] | Z-AUC [5] | Z-AUC [5, 6] | Z-AUC ([5]; measured here: PEO4 Z-AUC) |
| --- | --- | --- | --- | --- | --- | --- | --- |
| COc1cc(-c2cn(C)c(=O)c3cnccc23)c(OC)cc1CN(C)C | inactive | 8.33 µM (active) | inactive | inactive | -0.443 (inactive) | -0.655 | -0.662 |
| O=C1S/C(=C\c2ccc(OCc3cccc(B(O)O)c3)cc2)C(=O)N1Cc1ccc(F)cc1 | inactive |  | inactive | inactive | 0.689 (inactive) | 0.417 | 0.814 |
